This passage reports inhibition results from PubChem BioAssay AID441 (NMMLSC, 2006).

The campaign covered roughly 24,000 compounds. About 70 (0.3%) were called active. Shown is part of a subset that was picked to be rich in actives. Unmarked numbers belong to inactive results. Cut-off read from the data, not from the text of the source: active = inhibition above about 30%; inconclusive = no clear call, values can overlap the other calls; inactive = below that.

The target in this assay is N-formyl peptide receptor 2 (Homo sapiens) (UniProt P25090). The assay can be described thus: small molecules displacing FPRL1 fluorescent ligand – cell-based, FPR counter-screen, flow cytometry, primary screen (AID 441).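 Note: 0% = buffer alone and 100% = receptor blocker peptide.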 The note with it: FPRL1-expressing cells, fluorescent ligand binding inhibition, hits give high values, concentration not given here.
Sequence of N-formyl peptide receptor 2 (Homo sapiens) (P25090 whole entry, looked up): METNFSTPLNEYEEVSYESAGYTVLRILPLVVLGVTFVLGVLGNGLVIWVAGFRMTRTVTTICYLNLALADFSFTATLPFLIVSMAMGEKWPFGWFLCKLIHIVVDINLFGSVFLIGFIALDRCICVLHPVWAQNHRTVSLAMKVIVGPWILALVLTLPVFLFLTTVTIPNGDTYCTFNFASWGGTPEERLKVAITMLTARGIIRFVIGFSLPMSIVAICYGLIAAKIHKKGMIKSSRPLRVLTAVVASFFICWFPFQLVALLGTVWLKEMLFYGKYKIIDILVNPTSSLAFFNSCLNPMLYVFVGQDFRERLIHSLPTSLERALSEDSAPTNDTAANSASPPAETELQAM
As for `Cn1c(=O)[nH]c(=O)c2c1nc(CN(Cc1ccccc1)Cc1ccccc1)n2CCN1CCOCC1`, the inhibition is -0.1%. Take `COc1cc(C2C(C(=O)c3ccc(C)o3)=C(O)C(=O)N2Cc2cccnc2)ccc1O` (stereo not given): the inhibition is 28.1%.

With `Cc1cc(C)c(C#N)c(SCc2[nH]nc3c2C(c2ccccc2)C(C#N)=C(N)O3)n1` (stereo not given), the inhibition was -9.6%.

Take `Cc1nnc(SCC(=O)N(C(C)C)C(C)C)nc1C`: the inhibition was -5.7%.

As for `CCOC(=O)N1CCC(NC(=O)Cn2cc3c(n2)CCCCC3)CC1`, the inhibition is 0.2%. Next, `COc1ccc(N2C(=O)CCC(C(=O)N(C)C3CCCCC3)C2c2ccc(OC)c(OC)c2)cc1` (stereo not given): -4.6%; `Cc1cccc(N2C(=O)SC(N(CC(=O)O)c3cccc(C)c3)C2=O)c1` (stereo not given): 0.6%; `COc1ccccc1C(=O)NCCn1cc(SCC(=O)NCc2ccco2)c2ccccc21`: 2.6%. Next, `CC1CN(C(=O)c2ccc3c(c2)OCO3)OC(c2ccccc2)O1` (stereo not given): 5.6%; `COc1cc2c(cc1OC)C(c1ccc(C)o1)CC(=O)N2` (stereo not given): -0.6%. Next, `O=C(CC(NCCN1CCOCC1)C(=O)O)Nc1cccc(Cl)c1` (stereo not given): 4.9%; `Brc1cnc(N2CCCC2)nc1N1CCCCC1`: 0.1%; `CCOC(=O)c1ccc(NC(=O)Cn2nnc(-c3ccc(C)cc3)n2)cc1`: 3.3%.

For `CCn1cc(C(=O)NC2CCCCCC2)c(=O)c2cc(S(=O)(=O)N3CCCCC3)ccc21`, the inhibition is -5.2%. For `O=c1c2ccccc2[nH]c(=S)n1CCN1CCC(=C(c2ccc(F)cc2)c2ccc(F)cc2)CC1`, the inhibition is -11%. In the case of `CC(=O)Nc1ccc(-c2cn3cccnc3n2)cc1` it was 2.3%; in that of `CCOc1ccc(NC(=O)CCS(=O)(=O)c2cccc3nsnc23)cc1`, -3.1%; in that of `C[N+](C)(C)CCOP(=O)([O-])OC[C@H](O)CO`, 5.6%.

For `O=C(Nc1cccc(OCC(=O)N2CCOCC2)c1)C1CCCCC1`, the inhibition was -0.9%.

Regarding `O=C(NCc1ccco1)c1cccn2c(=O)c3cc(Br)ccc3nc12`, the inhibition was -9.9%. On to `COC(=O)C1=C(C)Nc2ncnn2C1c1ccco1` (stereo not given), for which the inhibition was 0.6%.

In the case of `CCCS(=O)(=O)Nc1c(C(=O)O)[nH]c2ccccc12`, the inhibition is 2.1%. In the case of `COc1ccc(CCNC(=O)CSc2nnc(CNC(=O)c3cccs3)o2)cc1OC` it was 1.2%; in that of `Cc1ncn(C23CC4CC(CC(O)(C4)C2)C3)n1`, 8.2%; in that of `CCn1c(SCC(=O)Nc2ccccc2F)nc2c(c1=O)SC(C)C2` (stereo not given), 4.3%. As to `CCN(CC)C(=O)CCC(=O)Nc1ccc(C(=O)OC)cc1`, the inhibition is 4.2%.

For `Cc1cccc(Nc2ccccc2C(=O)NCc2ccco2)c1C`, the inhibition is 34.3% (active).

Consider `CCN1C(=O)/C(=C2/Sc3ccccc3N2CCCS(=O)(=O)O)SC1=S`, for which the inhibition is 5.6%.

Take `CCOC(=O)c1ccc(-n2c(C)nc3c(cnn3-c3ccccc3C)c2=O)cc1`: the inhibition is -6%. Take `COc1ccc(CC(NC(C)=O)C(=O)NC2CCN(C(=O)Nc3ccc(C#N)cc3)CC2)cc1OC` (stereo not given): the inhibition was 17.9%. In the case of `Cc1cc(=O)n2nc(N3CCCC(C(=O)NCCC4=CCCCC4)C3)sc2n1` (stereo not given) it was 3%. For the molecule `COC(=O)c1cn(C)c2ccc(S(=O)(=O)N3CC(C)CC(C)C3)cc2c1=O` (stereo not given), the inhibition was 8.5%. In the case of `COc1ccc(CCNC(=O)c2ccc3c(c2)NC(=O)C(N2CCOCC2)S3)cc1OC` (stereo not given) it was 0.3%; in that of `Cc1ccc2cc3cc(C(=O)N4CCCCCC4)oc3nc2c1`, 3.2%; in that of `CC(=O)Nc1cc(C(=O)O)ccc1S(=O)(=O)c1ccc(Cl)cc1`, -2.1%. In the case of `CCCN(CCC)CCNC(=O)c1cc2c(C)nc3ccccc3c2o1` it was 4.8%.

As for `Clc1ccc(Cn2ncc3c(NCc4cccnc4)ncnc32)cc1`, the inhibition is -5.1%. Next, `COc1ccc(C(=O)Nc2nncs2)c(OC)c1`: 0%.

Take `CC1=Nn2c(nnc2-c2ccccc2)SC1`: the inhibition was 4.7%.

On to `CCOC(=O)C1CCCN(Cc2nc(N)nc(Nc3ccc(C)cc3)n2)C1` (stereo not given), for which the inhibition was -0.4%.

Turning to `COC(=O)c1ccc(CN(c2ccccc2OC)S(=O)(=O)c2cccs2)o1`, the inhibition is -4.4%. With `CCOC(=O)n1c(SCC(=O)N(CC)CC)nc2ccccc21`, the inhibition was -1.8%. `COc1ccccc1CNC(=O)Cn1cc2c(n1)CCCC2`: the inhibition is -1.9%.

Take `CC1C=CCC2C(=O)N(c3cccc(C(=O)N4CCCCCC4)c3)C(=O)C12` (stereo not given): the inhibition is -6.5%. In the case of `O=C1NC2(CCCCC2)N=C1c1ccccc1` it was -5.4%.

`O=C(O)C1CCCCC1C(=O)Nc1ccc(Cl)cc1` (stereo not given): the inhibition was -0.4%.

`Cc1ccc(S(=O)(=O)N2C3C=CC(C3)C2C(=O)O)cc1` (stereo not given): the inhibition was 0.9%.

`O=C(CCSCCc1ccccn1)Nc1nccs1`: the inhibition was 0.5%. `C/C(=N\O)C1(C)N(O)C(C)(C)C(c2ccc(Br)cc2)=[N+]1[O-]` (stereo not given): the inhibition is 1.1%.

For `CC1Cc2nc(SCC(=O)Nc3ccccc3F)n(C)c(=O)c2S1` (stereo not given), the inhibition is -4.6%. On to `CCOC(=O)c1ccn(-c2nc(-c3ccco3)cc(C(F)(F)F)n2)n1`, for which the inhibition was 2.5%. In the case of `CCOc1ccc(OCC)c(NC(=O)C2CCN(S(=O)(=O)c3c(C)noc3C)CC2)c1` it was 30.8% (active). In the case of `CCN(CC)CCNC(=O)C1c2ccccc2C(=O)N(C)C1c1cn(C)c2ccccc12` (stereo not given) it was 9.3%; in that of `CCOC(=O)c1oc2ccccc2c1NC(=O)c1cccs1`, -9.1%. Consider `CC(=O)NC1CC2CCCC(C1)N2CC(=O)Nc1ccccc1` (stereo not given), for which the inhibition is 2.2%. Next, `CCOC(=O)c1cn(CC(=O)Nc2ccc(C(C)C)cc2)nn1`: 1.8%; `CC(C)Nc1nc(N(c2ccccc2)c2ccccc2)nc(-n2ccnc2)n1`: -7.8%; `CCOc1ccccc1C1CC(c2ccccc2)Nc2nc(N)nn21` (stereo not given): 0.2%. In the case of `COc1ccc(-c2noc(-c3cccc(OC)c3OC)n2)cc1OC` it was -2.6%; in that of `O=C(c1ccccc1)c1cccn1CC(=O)N1CCN(c2ccc(F)cc2)CC1`, 14.7%.
